Screening results as filed in PubChem.
Compounds with a hit are over-represented: about 0.59% of the library has one in this group of screens.
IL-2 act = activates IL-2 in a cell-based reporter assay | activation, % (series mostly up to about 46 µM) | 0.065% of 360,000 active | IL-2 activation reporter assay, cell-based qHTS; stimulated with anti-CD3/CD4/CD28 beads; in transgenic mouse T cells; in the data active means activation above about 50%; inconclusive means mostly about 30% to 49%; further: 0% is about no effect
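Screening format: compound pinned onto unstimulated transgenic mouse T cells, 60 min incubation, then anti-CD3/anti-CD4/anti-CD28 bead stimulation for 18 hours at 37 degrees C, followed by EGFP and DsRed detection.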
Rango release inh = inhibitors of RanGTP-induced Rango-importin beta complex dissociation; Potency, µM (doses to about 46.1 µM), for the others: at the top dose activity change, negative = inhibition; 0.071% of 340,000 active; Biochemical FRET Rango-importin beta, RanGTP-induced dissociation; O95149+P62826; further: potency means the concentration at half of the fitted maximal effect; % of control where 0% means no effect; nearly all actives have a fitted effect of over 45% in size
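Rango (0.1 uM)–importin beta (0.25 uM) complex; RanGTP-RCC1 trigger; 45 min RT; CFP/YFP FRET read.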
PKM2 act = activators of human pyruvate kinase M2; P14618; purified PKM2, Kinase-Glo ATP luminescence, activation; response scale: 0% is enzyme alone, no compound; Potency, µM (top dose mostly 57.5 µM), without a hit: at the highest dose activation, hits mostly activators; 0.34% of 260,000 active; active means well fitted activation curve with a large enough effect; inconclusive means small, poorly fitted or top-dose-only effect; inactive means no such curve, though single readings can be large or run the other way; further: potency means the concentration at half of the fitted maximal effect; on the % scale 0 is the no-effect control and ±100 the full control effect; nearly all actives have a fitted effect of over 55% in size
Target sequence (P14618 whole entry, looked up): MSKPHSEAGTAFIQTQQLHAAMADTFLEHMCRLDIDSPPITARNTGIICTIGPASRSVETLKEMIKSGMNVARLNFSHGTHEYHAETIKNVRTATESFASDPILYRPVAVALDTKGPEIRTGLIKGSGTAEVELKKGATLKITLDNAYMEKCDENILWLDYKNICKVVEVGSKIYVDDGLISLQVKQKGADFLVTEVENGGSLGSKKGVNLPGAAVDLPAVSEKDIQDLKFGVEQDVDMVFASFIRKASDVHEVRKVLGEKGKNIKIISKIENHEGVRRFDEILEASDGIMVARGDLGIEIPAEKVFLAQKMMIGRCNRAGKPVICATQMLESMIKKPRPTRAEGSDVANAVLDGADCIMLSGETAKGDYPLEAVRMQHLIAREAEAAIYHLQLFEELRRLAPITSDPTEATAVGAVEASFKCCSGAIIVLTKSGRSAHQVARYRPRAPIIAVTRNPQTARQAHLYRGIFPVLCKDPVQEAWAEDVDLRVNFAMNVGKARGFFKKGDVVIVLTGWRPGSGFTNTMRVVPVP
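Kinase-Glo luminescence reports ATP generated from ADP (0.1 mM) and PEP (0.5 mM) by purified hPK-M2 after 1 h at room temperature, pH 7.2 imidazole buffer; intermediate enzyme activity allows detecting inhibitors and activators.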
Rango-impB inh = inhibitors of Rango-importin beta complex formation. Q14974. Potency, µM (top dose mostly 92.2 µM), for inactives: at the top dose inhibition of complex formation. Rango CFP/YFP FRET sensor + importin beta, 45 min. 0.031% of 340,000 active. AID 540263;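 further: potency means the concentration at half of the fitted maximal effect; 0% = DMSO wells and 100% = buffer wells lacking importin beta; nearly all actives have a fitted effect of over 15% in size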
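FRET biosensor Rango (snurportin 1 IBB between N-terminal EYFP and C-terminal Cerulean), 50 nM in PBS/1 mM DTT/0.02% Tween-20/0.1% BSA, preincubated 5 min RT with compound; 0.125 microM importin beta added, 45 min RT, CFP/YFP FRET ratio read.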
A-T KAP1 phos = candidate therapy for ataxia-telangiectasia. 0.19% of 320,000 active. Potency, µM (highest dose often 57.5 µM), inactives show at the top dose activation, hits mostly activators. F2112 A-T fibroblasts, KAP-1 phosphorylation AlphaLISA; neocarzinostatin DNA damage 30 min before lysis; active means well fitted activation curve with a large enough effect; inconclusive means small, poorly fitted or top-dose-only effect; inactive means no such curve, though single readings can be large or run the other way; further: potency means the concentration at half of the fitted maximal effect; % of control where 0% means no effect; nearly all actives have a fitted effect of over 45% in size
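hTERT-immortalized A-T patient fibroblasts (F2112), 500 cells/well in OPTI-MEM, 1% FBS, got compounds for 60 min, then NCS for 30 min at 37C. Lysates were then assayed for phospho-KAP-1 by AlphaLISA (anti-pKAP1 donor, anti-KAP1 acceptor beads), 6 hr at 25C.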
The depositor's hits bear a star; ? = inconclusive; / = no result given. Unless noted, the call rests on the fitted dose curve.

SMILES | IL-2 act | Rango release inh | PKM2 act | Rango-impB inh | A-T KAP1 phos
Cc1noc(/C=C/N(C)C)c1S(=O)(=O)N1CCc2ccccc21 | 0 | -8% | -7% | ? | 25µM*
Cc1ccc(CNC(=O)C2CC(c3cccc(F)c3)=NO2)cc1 (stereo unspecified) | 0 | -18% | 9% | -1% | 25µM*
O=C(O)C1CCC2CCCC21 (stereo unspecified) | 0 | / | / | / | /
S=C(c1ccc(-c2ccc(Cl)cc2Cl)o1)N1CCCCC1 | -1 | -6% | 6% | 2% | -12%
CCOc1ccc(CN2CCN(C(=O)c3ccccc3)CC2)cc1 | 0 | 14% | 1% | 0% | 11%
S=C(c1ccc(-c2ccc(Br)cc2)o1)N1CCOCC1 | -5 | -6% | 13µM* | 2% | 13%
COc1ccc(/C=N/Nc2nonc2N)cc1 | 0 | -8% | 5% | 0% | 2%
CCOC(=O)C1CCN(C(=O)c2cc3cc(Cl)ccc3[nH]2)CC1 | -1 | -7% | / | -1% | 7.9µM*
N=c1c(S(=O)(=O)c2ccc(Cl)cc2)cc2c(=O)n3ccccc3nc2n1Cc1cccnc1 | 151* | ? | 1% | ? | 21%
Cc1ccc(S(=O)(=O)N2CCN(C(=O)CSc3ccc(F)cc3)CC2)cc1 | -1 | 20% | 13µM* | 1% | 9%
N#C[C@H]1[C@H](c2ccccc2)[C@](C#N)(C(=O)c2ccccc2)[C@@H]2C=Cc3ccccc3N21 | / | / | 3% | / | 16µM*
CCN(CC)S(=O)(=O)c1ccc(N2CCCC2)c(NC(=O)CSCc2c(C)noc2C)c1 | -1 | / | / | / | /
CN1C(C(=O)NCC2CC2)CC2Cn3c(nc4cc(Cl)c(Cl)cc43)C21 (stereo unspecified) | 0 | -14% | -14% | 0% | 35µM*
O=C(COC(=O)CNC(=O)c1ccc([N+](=O)[O-])o1)Nc1ncc(C(F)(F)F)cc1Cl | -1 | -13% | / | 1% | 22µM*
NC(=O)c1c(NC(=O)c2ccccc2)sc2c1CCN(Cc1ccccc1)C2 | 317* | ? | 2% | ? | 1%
COCCCNC(=O)CN1C(=O)/C(=C/c2ccccc2)Sc2ccccc21 | 1 | 0% | 3% | -1% | 40µM*
CC(=O)Nc1sc(N/N=C/c2ccccc2F)nc1-c1ccc(C)cc1 | 0 | -17% | 10µM* | ? | 3%
O=C(COC(=O)CNC(=O)c1ccc([N+](=O)[O-])o1)Nc1ncc(Cl)cc1Cl | -4 | 0% | / | -2% | 35µM*
Cc1ccccc1-c1nnn(CC(=O)N2CCN(S(=O)(=O)c3ccc(Cl)cc3)CC2)n1 | 0 | 16% | ? | 0% | -1%
Cc1nc(COC(=O)c2ccc(S(=O)(=O)N3CCCC3)cc2)cs1 | -1 | 1% | 28µM* | 0% | /
OCc1cn(Cc2ccc(O)c3ncccc23)cn1 | / | / | / | / | -6%
COc1ccccc1C(=O)N1CCN(C(=O)c2oc3c(C)c(C)ccc3c2C)CC1 | -3 | / | / | / | /
Cc1nc(SCC(=O)Nc2cc(C(N)=O)cc(C(N)=O)c2)c2c(C)c(C)sc2n1 | -2 | -17% | 9% | 0% | 35µM*
CC1(C)CC(=O)CC(=NCC(=O)O)C1 | 2 | 26µM* | -2% | ? | -14%
Nc1ccc(S(=O)(=O)c2ccc(N)c(N)c2)cc1 | 1 | -5% | 28µM* | 1% | 1%
SMILES | IL-2 act | Rango release inh | PKM2 act | Rango-impB inh | A-T KAP1 phos
O=C(CSc1ccccc1)N1CCN(S(=O)(=O)c2ccccc2)CC1 | -1 | -6% | 2.8µM* | -1% | 3%
Cc1ccc(OCc2cccc(S(=O)(=O)N(C)C)c2)c([N+](=O)[O-])n1 | 1 | 16% | / | 0% | 6%
CCCCN(C)c1c(C)nc2ccc(C(=O)N(CC)CCN(C)C)cn12 | 2 | / | / | / | /
CNc1ncnc2c1ncn2[C@H]1CN(C2CCCC2)C[C@@H](CO)O1 | 0 | / | / | / | /
Cc1cc2c(cc1C)-n1nnnc1C(N1CCN(c3ncccc3C#N)CC1)C(=O)N2 (stereo unspecified) | 1 | / | / | / | /
O=C(NCc1cccs1)c1ccc2sc(C3=C[C@@H](O)[C@@H](O)[C@@H](CO)O3)nc2c1 | 1 | / | / | / | /
O=C1CCc2cc(S(=O)(=O)N3CCN(c4ccccc4F)CC3)ccc2N1 | 2 | -15% | 4% | 2% | 0%
C[C@@H](C(=O)N1CCN(C(=O)OC(C)(C)C)CC1)n1cc(-c2cn([C@@H](C)C(=O)N3CCN(C(=O)OC(C)(C)C)CC3)nn2)nn1 | / | / | 19% | / | 22µM*
Cc1cc(CNC(=O)[C@H](C)[C@H]2C[C@]2(C)[C@H](NC(=O)OCc2ccccc2)c2ccccc2)nn1C | / | / | 3% | / | /
CCn1nc(NC(C)=O)c2cc3ccc(C)cc3nc21 | 0 | 9.2µM* | / | ? | 1%
O=[N+]([O-])c1cc(S(=O)(=O)N2CCCC2)ccc1NCCc1ccccc1 | 1 | 25% | 3.2µM* | 0% | -3%
CCOc1ccc2c(c1)S/C(=C\c1cccs1)C(=O)N2 | 60* | 16% | 0% | 1% | 39%
O=C(NNC(=O)c1cccs1)c1ccc(Cl)nc1 | -1 | 12% | / | 8% | 2%
CCOC(=O)c1cnc2ccc(C)cc2c1N(C)Cc1ccccc1 | 0 | -8% | / | 2% | 22µM*
S=C(c1ccc(-c2ccc(Br)cc2)o1)N1CCCCC1 | 0 | 26% | 6% | -2% | 0%
CC(=O)Nc1sc(N/N=C/c2ccc(O)cc2)nc1-c1ccc(C)cc1 | -1 | -8% | 18µM* | -2% | 0%
Cc1ccc(C(=O)NCCc2nnc3ccc(SCC(=O)NCc4ccc(F)cc4)nn23)cc1 | 11 | -13% | 0% | 7% | 19%
C/C(=N/NC(=O)CNC(=O)/C=C/c1ccco1)c1ccc(Cl)cc1 | 0 | 3% | 25µM* | -3% | -3%
Cc1cnc(C(=O)OCC(=O)NC(C)c2ccccc2)cn1 (stereo unspecified) | 1 | -6% | / | 0% | 0%
CCCN1C(=O)S/C(=C\c2ccc(N3CCOCC3)o2)C1=O | 1 | ? | 3.5µM* | ? | -13%
COc1ccc(C2c3c(ncn(CCCO)c3=N)Oc3ccc4ccccc4c32)cc1OC (stereo unspecified) | -5 | -1% | -4% | 3% | 5%
C=C(C(=O)Oc1ccccc1C(C)(C)C)c1ccccc1 | / | / | / | / | 35µM*
CCN1CCc2c(sc(NC(=O)Nc3ccc(Cl)c(Cl)c3)c2C(N)=O)C1 | 25 | ? | 5% | ? | 25µM*
O=c1c2ccccc2nnn1CSc1nnnn1-c1ccc(O)cc1 | 2 | 2% | 14µM* | 0% | 2%
